Compound activity as filed in PubChem BioAssay.
p53 reactivation: re-activators of mutant p53; hit rate 0.063% among 320,000; Potency, µM (doses to about 92.2 µM), for inactives: at the top dose activity change, positive = activation, usual class: activators; H1299 p53-A138V BP100-luciferase reporter, luminescence, 24 h; note: potency is the fitted concentration of half-maximal effect; % of control where 0% means no effect; nearly all actives have a fitted effect of over 45% in size
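H1299 (p53-null), stable ts p53-A138V + BP100-Luc; 1000 cells/well, Opti-MEM/10% FBS; cpd 4 pt, 1:5; 24 h, 37 deg C, 5% CO2; detection reagent 10 min RT; luminescence.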
RORgamma inh: inhibitors of mouse ROR gamma transcriptional activity. P51450. Drosophila S2 Gal4-RORgamma UAS-luciferase reporter, 20 h. Potency, µM (doses to about 53.6 µM), for inactives: at the top dose activity change, negative = inhibition, actives largely listed as inhibitors. hit rate 5.4% among 310,000. AID 2551; note: potency is the fitted concentration of half-maximal effect; % is set by controls: 0 for no effect and ±100 for the full control effect; nearly all actives have a fitted effect of over 60% in size
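Drosophila Schneider cells stably carrying a metallothionein-driven Gal4 DBD–ROR gamma fusion and a UAS-Photinus luciferase reporter were exposed to compound for 1 hr, then induced with copper sulfate (700 uM final) for 20 hr at ambient temperature before luminescence reading.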
CtBP-E1A blk: blocks the CtBP interaction with E1A | AlphaScreen GST-E1A/His-CtBP binding, 1536-well; hits give low values | activity change, % (concentration not given with the values) | AID 651724 | hit rate 0.49% among 340,000; in the data active = activity change below about -65%; inconclusive = mostly about -30% to -63%; note: % is set by controls: 0 for no effect and ±100 for the full control effect
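GST-E1A and His-tagged CtBP (125 nM each as 5X stock) were preincubated with pin-transferred compound for 2 h at 37 °C in the dark, then glutathione donor and nickel acceptor beads were added for 1 h before AlphaScreen reading.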
Six1-Eya2 inh: Six1/Eya2 interaction inhibition; Q15475+O00167; AlphaScreen GST-Six1/His-Eya2 binding, biochemical; hits give low values; activity change, % (test concentration not listed); hit rate 0.56% among 360,000; AID 651725; in the data active = activity change below about -65%; inconclusive = mostly about -30% to -63%; note: % is set by controls: 0 for no effect and ±100 for the full control effect
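Compounds are tested against tagged Six1 and Eya2 proteins bridged by glutathione donor and nickel acceptor beads; after a one-hour incubation at 37 °C without light, AlphaScreen emission is recorded.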
VP16 counter: Gal4-VP16 reporter inhibition counter-screen; Drosophila S2 Gal4-VP16 UAS-luciferase, luminescence, 20 h; Potency, µM (highest dose often 53.6 µM), for the others: at the highest dose activity, negative = inhibition, actives largely listed as inhibitors; hit rate 3.5% among 310,000; AID 2546;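 note: Gal4-VP16 expression switched on by copper sulfate through the metallothionein promoter; potency is the fitted concentration of half-maximal effect; % is set by controls: 0 for no effect and ±100 for the full control effect; nearly all actives have a fitted effect of over 50% in size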
Numbers without * were called inactive; ? = inconclusive; · = no result shown; [ ] = remark or other dose. The list is not random: actives were taken first. Their share in the collection is about 5.4%. Unless noted, calls come from the whole dose curve; as a rule, active = well fitted curve in the direction sought with a large enough effect; inconclusive = small, poorly fitted or top-dose-only effect, or another doubt; inactive = no such curve, though single readings can be large; an effect the other way counts as inactive or inconclusive.

SMILES	p53 reactivation	RORgamma inh	CtBP-E1A blk	Six1-Eya2 inh	VP16 counter
Brc1ccc(-c2cnc(-c3cccs3)o2)cc1	?	?	12.8	5.0	-1.3%
O=C(Nc1nc2ccccc2n1CCN1CCOCC1)c1ccccc1	?	2.82µM*	-4.2	1.7	3.55µM*
Cc1cc(N/N=C/c2c(O)ccc3ccccc23)nc(-c2ccccc2O)n1	-5.5%	7.08µM*	-5.3	-2.0	3.98µM*
O=C(NCc1ccccc1Cl)C(=O)c1cn(CC(=O)N2CCOCC2)c2ccccc12	-3.9%	1.2%	?	1.6	-10.6%
C/C(=N\NC(=O)c1cccc([N+](=O)[O-])c1)c1cccs1	14.2%	3.98µM*	-1.8	-6.2	6.31µM*
CC1(C)CC(CCC(=O)NC(=S)Nc2ccccc2Cl)C(=O)O1 (stereo unspecified)	0.6%	17.8µM*	·	-7.2	?
Oc1ccc(N=Nc2ccccc2C(F)(F)F)c2cccnc12	24.2%	3.55µM*	·	-11.3	3.55µM*
Cc1ccc(-n2nnnc2-c2cccs2)cc1[N+](=O)[O-]	·	·	0.5	0.0	·
CCCCN1CNC(=S)N(c2ccccc2OCC)C1	-4.2%	11.2µM*	-15.4	1.6	14.1µM*
CC(C)(C)OC(=O)[C@H](Cc1ccccc1)NC(=O)c1[nH]cnc1C(=O)Nc1ccc(Cl)cc1	-3.6%	3.98µM*	-4.4	-7.8	8.91µM*
CCN(CC)C(=S)Sc1c(-c2ccccc2)c2cc(Cl)ccc2[nH]c1=O	-5.6%	8.91µM*	-11.5	-3.0	7.94µM*
Cc1cc(C)c2[nH]c(O)c(N=Nc3ccc(C(=O)O)cc3)c2c1	12.8%	36.8%	-19.8	-3.4	-15.3%
CC(NCc1cc(Br)ccc1OCC(N)=O)C12CC3CC(CC(C3)C1)C2 (stereo unspecified)	·	-19.3%	·	1.0	-5.8%
O=C(/C=C/c1ccccc1)Nc1scc(-c2ccccc2)c1C(=O)O	0.8%	-32.6%	·	-4.1	?
COc1ccc(-c2nc(CN3CCCCC3c3nccn3C)c(C)o2)c(C)c1C (stereo unspecified)	-4.1%	4.47µM*	-8.1	-7.8	?
CCNc1ncc2nc(-c3ccc(OC)cc3)c(=O)n(Cc3cccs3)c2n1	·	0.8%	·	·	-4.2%
COc1ccc(CC(=O)N2CCN(c3ccccn3)CC2)cc1	7.8%	?	6.1	0.9	-8.8%
CCOC(=O)SC1=N/C(=C\c2ccc(N(C)C)cc2)C(=O)S1	14.5%	12.6µM*	-16.9	-15.5	?
C#CCN(C[C@H]1[C@H](OC(=O)NCc2ccccc2F)[C@H](OC(=O)NCc2ccccc2F)C[C@H]2C(=O)N(c3ccccc3)C(=O)[C@@H]12)S(=O)(=O)c1ccc(C)cc1	·	·	-17.2	1.0	·
Cc1ccc(CS(=O)(=O)CC(C)(O)c2ccccc2)cc1 (stereo unspecified)	-2.3%	20.7%	2.0	2.2	5.8%
Cc1ccc(-n2c(COc3ccccc3)n[nH]c2=S)cc1	4.4%	2.51µM*	2.2	8.6	?
CC(c1ccccc1)n1cnc2ccccc21 (stereo unspecified)	10.6%	12.6µM*	-4.7	1.9	-12.0%
O=C(Nc1ccc(-c2nc3ccccc3o2)cc1)C1CCCO1 (stereo unspecified)	·	-35.2%	5.4	-1.8	?
Cc1cccnc1NC(=O)c1ccc(OCC2CCCO2)cc1 (stereo unspecified)	10.0%	·	·	11.0	·
CNC(=S)Nc1ccc(OCc2ccccc2)cc1	5.5%	3.98µM*	4.3	-8.6	?
SMILES	p53 reactivation	RORgamma inh	CtBP-E1A blk	Six1-Eya2 inh	VP16 counter
CC(=O)CC1OC(=O)C(Br)=C1NCc1ccccc1 (stereo unspecified)	-62.0%	?	7.6	-0.9	20µM*
S=c1[nH]nc(-c2cccnc2)n1/N=C/C=C/c1ccccc1	3.3%	4.47µM*	·	5.2	?
Fc1ccc(NC(=S)Nc2ccccc2OC(F)F)cc1Cl	21.6%	?	6.0	7.3	?
N#CC1=C(S)N(c2ccc(F)cc2)C(c2ccco2)NC1=O (stereo unspecified)	-1.6%	?	3.8	-4.7	-10.9%
Cc1ccc(NC(=S)NC(NC(=O)c2ccccc2)C(Cl)(Cl)Cl)c(C)c1 (stereo unspecified)	17.6%	?	21.2	-12.6	?
O=C(CN1C(=O)CCC1=O)Nc1nc(-c2ccc3ccccc3c2)cs1	0.8%	?	1.9	-5.7	?
